Test results taken from PubChem BioAssay (NCI).
The panel holds about 83,000 compounds, 20% with a hit somewhere; the sample as a whole holds those more often.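 Cells were grown in 96-well plates and exposed to the test compound at a single concentration for 48 hours; results are reported as percent growth, with values below 10 considered active.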 Unmarked numbers belong to inactive results. The source made the active and inactive calls.

Legend:
Assay in all cases: NCI-60 one-dose screen, 48 h (100 = growth as untreated, 0 = no growth, -100 = all killed)
Details in all cases: 10 µM unless noted
[1] = system: SR leukemia
[2] = system: RPMI-8226 leukemia
[3] = system: OVCAR-8 ovarian
[4] = system: OVCAR-5 ovarian
[5] = system: OVCAR-4 ovarian
[6] = system: SK-OV-3 ovarian
[7] = system: IGROV1 ovarian
[8] = system: OVCAR-3 ovarian
[9] = system: HS 578T breast
[10] = system: NCI/ADR-RES ovarian

Row | Compound | growth [1] | growth [2] | growth [3] | growth [4] | growth [5] | growth [6] | growth [7] | growth [8] | growth [9] | growth [10]
1 | CCSc1nc2ccccc2o1 | 94.2% | 104% | 103% | 101% | 101% | 104% | 90.1% | 111% | 102% | 108%
2 | CC(C)(C)c1ccc(O)c(Br)c1 | 106% | 85% | 103% | 98.1% | 101% | 120% | 111% | 99.2% | 96.4% | 100%
3 | COc1cc(/C=C/c2ccnc3ccccc23)cc(OC)c1OC | 7.06% (active) | 60.6% | 42.5% | 50.5% | 54.6% | 30.1% | 59.1% | 16.4% | 24.4% | -25.5% (active)
4 | CCOC(=O)c1c(C)[nH]c2ccc(O)cc12 | 101% | 89.5% | 97.6% | 130% | 107% | 99.2% | 103% | 105% | 92% | 101%
5 | O=C1CSC(=S)N1Cc1cccnc1 | -10.3% (active) | 9.56% (active) | 53.8% | 106% | 91.7% | 106% | 114% | 99.2% | 114% | 106%
6 | O=Nc1ccc2ccccc2c1O | 60.1% | 70% | 6.45% (active) | 81.8% | 35.2% | 95% | 53.2% | 2.86% (active) | 51% | 6.37% (active)
7 | CC(=O)C1Cc2ccccc2C1=O (stereo not given) | 108% | 117% | 119% | 101% | 104% | 96.1% | 116% | 112% | 103% | 104%
8 | CC(CSc1n[nH]c(=S)s1)c1ccccc1 (stereo not given) | 84.5% | 103% | 109% | 127% | 94.1% | 102% | 110% | 117% | 108% | 114%
9 | COc1cc([C@@H]2c3cc4c(cc3[C@H](OC3OC5COC(c6ccccc6)OC5C(O)C3O)[C@H]3COC(=O)[C@H]23)OCO4)cc(OC)c1OC (stereo not given in full) | -25.4% (active) | -21.4% (active) | 29.4% | 38.1% | 45.3% | 83.1% | -45.7% (active) | 61.8% | -30% (active) | -38.9% (active)
10 | O=C(CCl)N(c1ccccc1)c1ccccc1 | 101% | 109% | 96.3% | 117% | 111% | 114% | 115% | 109% | 102% | 108%
11 | COc1ccc2nc3cc(Cl)ccc3c(NCCCCCN3CCCCC3)c2c1 | -17.9% (active) | -27% (active) | -13.6% (active) | -27.1% (active) | -61% (active) | -15.2% (active) | 5.24% (active) | -21.8% (active) | 35.3% | -8.47% (active)
12 | c1ccc(-c2cccc(-c3ccccn3)n2)nc1 | 7.98% (active) | 20.8% | 12% | 59% | 33.3% | 7.86% (active) | 19.3% | 28.2% | 67% | 1.8% (active)
13 | C/C(=N/NC(N)=S)c1ccc(C)cc1 | 94.6% | 71.4% | 76.7% | 111% | 88% | 98.8% | 105% | 62.8% | 102% | 76%
14 | O=C(Nc1cccc(C(F)(F)F)c1)Oc1ccc(Cl)c2cccnc12 | -1.87% (active) | -37.9% (active) | -11.1% (active) | 87.7% | -0.489% (active) | 95.8% | 5.79% (active) | -56.3% (active) | 17.4% | 4.64% (active)
15 | COC(=O)c1ccc(=O)c2nc3/c(=C/O)c(O)cc(=O)c3[nH]c12 | -11.4% (active) | 51.1% | 12.2% | 54.7% | 47.4% | 52% | -61.2% (active) | -4.24% (active) | -10.3% (active) | 11%
